The list is not random: actives were taken first. Their share in the collection is about 2.8%.
PAX8 reporter: inhibitors of PAX8-driven TPO luciferase reporter, primary screen, RMG-I cells, single concentration | SteadyGlo, 24 h | inhibition, % at 12.6 µM | 360,000 compounds, 1.2% hits | AID 652154, 2013;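 active means mean replicate inhibition at least 60% with every replicate also reaching 60%; inconclusive means only one of the two criteria is met; inactive means mean below 60% and not all replicates reaching 60%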;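 further: luciferase light reporting Pax8 driven TPO promoter activity; plate controls were median of neutral control wells for no effect and mitoxantrone controls for full effect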
TWEAK Fn14 block: inhibitors of TWEAK-Fn14 signaling, primary screen, luciferase reporter cells, uHTS. TWEAK-stimulated Fn14 reporter cells, luciferase luminescence, 8 h. inhibition, % at 10 µM. 360,000 compounds, 2% hits. AID 1159606, 2016; in the data active means inhibition above about 50%
LGR2 antag: inhibitors of bursicon-induced LGR2 CRE-luciferase signal, primary screen, cell-based, HEK293, CRE-luciferase reporter, bursicon stimulation; Drosophila bursicon receptor LGR2 (rickets); bursicon-stimulated, 4 h; inhibition, % at 9.99 µM; 380,000 compounds, 0.35% hits; AID 720647, 2013;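 active means drop in luminescence signal, shown as inhibition above about 50% in the replicate tests, limit read from the data, passing the limit was not always enough; inconclusive means probably only some replicates passing the limit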;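 further: agonist challenge used bursicon conditioned medium at about half maximal strength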
TROY NFkB inh: inhibitors of TROY-driven NF-kB signaling, primary screen, Q293 LMP1-TROYcd cells, NF-kB luciferase, uHTS; Q293 LMP1-TROYcd NF-kB luciferase reporter, 4 h; 360,000 compounds, 0.98% hits; AID 1347056, 2019; inhibition, % at 10 µM;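 active means compounds whose plate-normalised and pattern-corrected inhibition of the luciferase reporter signal at the single screening dose is 50% or more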
EWS-Fli block: EWS/Fli-driven NR0B1 reporter inhibitors, primary screen, A673 cells, NR0B1 luciferase, luminescence, MLPCN library. viability-normalised. AID 651661, 2012. 350,000 compounds, 0.67% hits. inhibition, % at 12.6 µM;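 active means mean inhibition of at least 50% after viability correction, with every replicate also passing that limit; inconclusive means mean reaches 50% but only one of two replicates passes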;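 further: firefly luciferase signal divided by Alamar Blue viability fluorescence both relative to DMSO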
* = called active by the depositor; ? = inconclusive; nt = no result given.

SMILES	PAX8 reporter	TWEAK Fn14 block	LGR2 antag	TROY NFkB inh	EWS-Fli block
CCN1CCN(c2ncnc3c2cnn3-c2ccc(C)cc2C)CC1	7	-15	8	5	-3
Cc1nc(Nc2nc(-c3ccccc3)cc(=O)[nH]2)nc2ccccc12	nt	2	63*	13	nt
Cn1c(=O)c(/C=C/c2ccccc2)nc2ccccc21	-58	-6	-17	-46	-25
CCc1cc2c(N3CCN(c4ccccc4)CC3)ncnc2s1	nt	61*	8	20	nt
Cc1cccc(N=C2NN=C(c3ccc4c(c3)OCCO4)CS2)c1	nt	54*	3	57*	10
CCCS(=O)(=O)c1nnnn1-c1cccc(OC)c1	nt	69*	nt	52*	nt
COc1ccc(Nc2oc(COc3ccc(OC)cc3)nc2C#N)cc1	-5	86*	nt	9	nt
CCC(CC)c1nnc(NC(=O)CCS(=O)(=O)Cc2ccccc2)s1	62*	13	-5	-17	8
CC1CC(=O)c2c(cc3c(-c4c(O)cc(O)c5c(O)c6c(cc45)OC(C)CC6=O)c(O)cc(O)c3c2O)O1 (stereo not given)	nt	78*	nt	1	nt
NC(=O)c1ccsc1NC(=O)COC(=O)Cc1cccc2ccccc12	nt	55*	nt	61*	nt
O=C(C[C@@H]1CC[C@H](NC(=O)Nc2ccc(F)cc2)[C@@H](CO)O1)NCc1ccccn1	-8	nt	-1	nt	-6
CO[C@H]1CN(C)C(=O)c2cc(NC(=O)c3ccc(-c4ccccc4)cc3)ccc2OC[C@H](C)NC[C@@H]1C	28	nt	7	nt	58*
CCCOc1ccc(C(=O)CCN2CCCCC2)cc1	nt	19	nt	-17	nt
CCN1CC(=O)N2[C@@H](CO)[C@@H](c3ccc(Br)cc3)[C@@H]2C1	nt	nt	7	nt	-15
C[N+](C)(CCOc1ccccc1)Cc1ccccc1	21	-19	nt	2	2
CC(C)(C)CC(C)(C)NC1=CC(=O)OC12CCCCC2	nt	-3	nt	-3	nt
CCCCCC(=O)N/N=C(\C)c1ccc(N2CCCCC2)cc1	126*	1	-29	-8	-20
CC(=O)Nc1nc(S(=O)(=O)c2ccc(C)cc2)c(Cl)s1	-4	11	nt	14	nt
Cc1cc(C)nc(CCNC(=O)c2cc(COc3ccc(F)cc3Cl)on2)n1	0	-21	-1	76*	8
COCCCN1CN(S(=O)(=O)c2ccc(Cl)cc2)c2nc3ccccc3nc21	nt	7	nt	2	nt
CCOc1ccc(OCc2cccc(C(=O)O)c2)cc1	nt	46	102*	-30	88*
COc1ccc(N=Cc2c(O)c3ccccc3oc2=O)cc1	3	5	-21	27	4
CC(C)NC(=S)N/N=C/c1ccc2c(c1)OCCO2	-4	15	-9	23	83*
Cc1cc2ncn(CCOc3ccccc3C#N)c2cc1C	nt	55*	-24	nt	nt
C/C(Cl)=C\Cn1c(NCCc2ccccc2)nc2c1c(=O)n(C)c(=O)n2C	nt	54*	17	50*	15
SMILES	PAX8 reporter	TWEAK Fn14 block	LGR2 antag	TROY NFkB inh	EWS-Fli block
O=C(O)CCSc1ncnc2sc(-c3ccccc3)cc12	0	86*	12	63*	69*
C/C=C/c1ccc([C@H]2[C@@H](CN(C)C(=O)CC)N(C(=O)NCCC)[C@H]2CO)cc1	12	nt	-4	nt	2
O=C(N[C@H]1CC[C@@H](CCNS(=O)(=O)Cc2ccccc2)O[C@@H]1CO)c1ccccc1F	-11	nt	27	nt	-8
Cc1ccc(NC2=C(Cl)C(=O)OC2OC(=O)c2ccco2)c(C)c1 (stereo not given)	5	13	nt	-2	nt
CC(Cl)C(=O)N1c2ccccc2CCc2ccccc21 (stereo not given)	17	-1	2	23	14
O=C(c1c[nH]c2ccccc12)C(Cl)c1ccccc1 (stereo not given)	81*	79*	21	13	28
O=C(N/N=C/c1ccc(O)c2ncccc12)c1cccc(Br)c1	72*	17	0	15	21
Cc1nc(SCC(=O)Nc2ccc(S(=O)(=O)N3CCOCC3)cc2)c2c(C)c(C)sc2n1	43	27	36	51*	1
C[C@@H]1CN([C@H](C)CO)C(=O)c2cc(-c3ccccc3)cnc2O[C@H]1CN(C)Cc1ccc(C(=O)O)cc1	nt	nt	15	nt	8
COC(=O)c1cc(C(=O)c2ccc(C(C)(C)C)cc2)c[nH]1	-76	6	-54	-10	-95
COCC(=O)Nc1ccc2c(c1)[C@H]1C[C@@H](CC(=O)NC3CCCC3)O[C@@H](CO)[C@H]1O2	-7	nt	5	nt	-8
CC=Cc1ccc2n(c1=O)C[C@@H]1[C@@H](CO)[C@H](C(=O)NCC(F)(F)F)[C@H]2N1C(=O)CC (mixture of isomers)	-17	nt	4	nt	5
COc1ccc(NC(=O)Nc2ccc3c(c2)C(=O)N([C@H](C)CO)C[C@H](C)[C@@H](CN(C)C(=O)NC2CCCCC2)OCCCC[C@H](C)O3)cc1	7	nt	15	nt	2
CC(=O)N(Cc1cc2c(C)cc(C)cc2[nH]c1=O)C1CCCCC1	nt	-22	nt	0	nt
C=CCn1c(SCC(=O)Nc2sccc2C(N)=O)nc2ccccc2c1=O	nt	46	-14	34	nt
